The first experiment addresses TMEM156. In words: pooled miR-30 sensor sort-seq; sequence = guide strand. The following applies: shRNA.
Sequence TAGATTGCAAACACACTTCCAG showed a sensor-assay potency score (higher = more potent) of 0.703.

TTTGCTTTCACTTCCATTGATC came in with a sensor-assay potency score (higher = more potent) of -0.423.

Regarding TTAAGAGAACAGATGTAGGTTT, the sensor-assay potency score (higher = more potent) came to 0.112.

In a further experiment the target is TMEM158. The experiment is described as above. The following applies: shRNA.
In turn, TTAAACATCTGCTTTTCGGAAC registered a sensor-assay potency score (higher = more potent) of -0.542.

TCCAGGCTGAAGTCTAGGCAGC returned a sensor-assay potency score (higher = more potent) of -1.79.

Take TAGCAATTTAATCTTTTTGTTT: the sensor-assay potency score (higher = more potent) was -1.1.

With TATAAAACAAATACACAGGATT, the sensor-assay potency score (higher = more potent) is -0.653.

Sequence TTTTCTGCCATGAATCTAGGGC yielded a sensor-assay potency score (higher = more potent) of -0.129.

The sequence TAACGATAACTACAGCACGAAG returned a sensor-assay potency score (higher = more potent) of -1.77.

On to TGATGTTGCACGGCGCCGCCGC, for which the sensor-assay potency score (higher = more potent) was -0.887.

In the case of ATGACCAGGGTCATGAAGCAGG, the sensor-assay potency score (higher = more potent) is -1.09.

Consider TACGGTTCAGCCGCCAGCCCGG, for which the sensor-assay potency score (higher = more potent) is -1.31.

Consider TCGCACTGGAAGCCCCGCGGGC, for which the sensor-assay potency score (higher = more potent) was -1.57.

The sequence AAGAGCAGTAGGTCGCACTGGA displayed a sensor-assay potency score (higher = more potent) of 0.351.

TAGGTCGCACTGGAAGCCCCGC: the sensor-assay potency score (higher = more potent) is -0.714.

A further experiment addresses TMEM18. Described as above. Particulars: shRNA.
The sequence TATAGAAATGAACATCCCCCTG had a sensor-assay potency score (higher = more potent) of -1.12.

On to TAGACTAAGATGACTAGACACA, for which the sensor-assay potency score (higher = more potent) is -0.939.

In turn, TATTTCGAAAATAATCTCCAGT yielded a sensor-assay potency score (higher = more potent) of -0.177.

With TAGCTTCGGGAGGACAAGCAGG, the sensor-assay potency score (higher = more potent) is -1.33.

On to ATAACCACAATGATCATGGCAT, for which the sensor-assay potency score (higher = more potent) is 0.502.

For TCTGTAGTCTGTAGCTTCGGGA, the sensor-assay potency score (higher = more potent) was -0.977.

The sequence TTTCAAACCATGAGTCAGCTGG registered a sensor-assay potency score (higher = more potent) of 0.141.

Consider TAGTCTGTAGCTTCGGGAGGAC, for which the sensor-assay potency score (higher = more potent) was -0.482.

In turn, TATTTAAATAAAACAACGGTTT displayed a sensor-assay potency score (higher = more potent) of -1.16.

ATCTGTAGTCTGTAGCTTCGGG showed a sensor-assay potency score (higher = more potent) of -0.359.

TATATTTATAATTAGTACTAGT yielded a sensor-assay potency score (higher = more potent) of -0.393.

ATAATCTCCAGTTCATCGCAGC had a sensor-assay potency score (higher = more potent) of -0.328.

The next experiment deals with TMEM200C. The experiment is described as above. The following applies: shRNA.
Take TCCAGTTCTTCTTCTACCCCTA: the sensor-assay potency score (higher = more potent) was -0.433.

For TTTCACCACCACCACGTCGTTC, the sensor-assay potency score (higher = more potent) was -1.27.

TTGGCTTTCCGCTTGCGCTTGG had a sensor-assay potency score (higher = more potent) of 0.0739.

As to TTTGCTGCCACTGCTACTGCTG, the sensor-assay potency score (higher = more potent) was -0.287.

Consider TTGCGCTTGGGTATCTGGCTTG, for which the sensor-assay potency score (higher = more potent) was -0.405.

TTCTTGTCCCGGTTCTCGTGGA came in with a sensor-assay potency score (higher = more potent) of -0.413.

TTGAGCTTGTCAGAGTGCAGGT gave a sensor-assay potency score (higher = more potent) of 0.387.

AATCATGATGAGTTTCTCCTTG showed a sensor-assay potency score (higher = more potent) of -0.235.

ATTTTGGTCTTCTTGTCCCGGT showed a sensor-assay potency score (higher = more potent) of -0.495.

Consider TTTTGGTCTTCTTGTCCCGGTT, for which the sensor-assay potency score (higher = more potent) was -1.07.

TTGTAAACTGCCTCTGCACCGG came in with a sensor-assay potency score (higher = more potent) of -0.336.

With TTGACCAGCTACTGCGTCCAAG, the sensor-assay potency score (higher = more potent) was -1.14.

The values are drawn from the OligoGym collection.
Also: reference of the scale not given here.
